Assay [1] concerns the target Hepatocyte nuclear factor 3-beta (Homo sapiens) (UniProt Q9Y261). As to the kind of experiment: ATG_FoxA2_CIS: Attagene CIS-FACTORIAL HepG2 Assay for human Forkhead box A2 (FOXA2) (AID 2282942). The following applies: HepG2 cis-reporter transcription factor activity, 24 h; actives raise or lower the signal. Put shortly: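 Endogenous transcription factor activity was read in HepG2 cells carrying transiently transfected cis-promoter reporter units. After 24 h dosing, reporter mRNA was quantified by RT-PCR and capillary electrophoresis, and values fitted bidirectionally versus DMSO.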

Assay [2] addresses Heat shock factor protein 1 (Homo sapiens) (UniProt Q00613). As to the kind of experiment: ATG_HSE_CIS: Attagene CIS-FACTORIAL HepG2 Assay for human Heat Shock Transcription Factor 1 (HSE) (AID 2282953). The following applies: HepG2 HSE cis-reporter, Attagene RNA transcription; actives raise or lower the signal. Put shortly:
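HepG2 cells transfected with cis-promoter reporter units sensing endogenous transcription factor activity; reporter mRNA quantified 24 h post-dose by RT-PCR and capillary electrophoresis of 6-FAM-labelled products. Bidirectional fitting against DMSO.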

Assay [3] in a line: ATG_RORE_CIS: Attagene CIS-FACTORIAL HepG2 Assay for human RAR-related Orphan Receptor Element (RORE) (AID 2282959). The conditions noted are these: HepG2 Attagene cis-factorial RORE reporter, mRNA; actives raise or lower the signal. Put shortly: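 Cells were HepG2 carrying transfected cis-regulated reporter constructs, dosed for 24 hours. Total RNA was reverse-transcribed and reporter cDNA amplified, fluorescently labeled and sized by capillary electrophoresis. Activity was fitted bidirectionally relative to DMSO.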

Assay [4] in a line: ATG_Sox_CIS: Attagene CIS-FACTORIAL HepG2 Assay for human SRY-box transcription factor (SOX) (AID 2282960). The following applies: HepG2 Attagene cis-factorial SOX reporter, mRNA; actives raise or lower the signal. A digest of the protocol: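 Transient MRTU transfection of HepG2; 24 h compound incubation; TriZol RNA, oligo(dT) RT, PCR, 6-FAM primer extension, HpaI cut, CE. Bidirectional fit, DMSO = baseline.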

The target in assay [5] is Transcription factor Sp1 (Homo sapiens) (UniProt P08047). As to the kind of experiment: ATG_Sp1_CIS: Attagene CIS-FACTORIAL HepG2 Assay for human Specificity Protein 1 (Sp1) (AID 2282961). The following applies: HepG2 Sp1 cis-reporter transcription, actives raise or lower the signal. A digest of the protocol: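 Endogenous Sp1 activity was gauged in human liver HepG2 cells bearing transfected reporter units under a cis-regulating promoter. After 24 h dosing, reporter mRNA was quantified by RT-PCR with capillary electrophoresis, and activity fitted bidirectionally versus DMSO.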
Transcription factor Sp1 (Homo sapiens), sequence (P08047 whole entry, looked up): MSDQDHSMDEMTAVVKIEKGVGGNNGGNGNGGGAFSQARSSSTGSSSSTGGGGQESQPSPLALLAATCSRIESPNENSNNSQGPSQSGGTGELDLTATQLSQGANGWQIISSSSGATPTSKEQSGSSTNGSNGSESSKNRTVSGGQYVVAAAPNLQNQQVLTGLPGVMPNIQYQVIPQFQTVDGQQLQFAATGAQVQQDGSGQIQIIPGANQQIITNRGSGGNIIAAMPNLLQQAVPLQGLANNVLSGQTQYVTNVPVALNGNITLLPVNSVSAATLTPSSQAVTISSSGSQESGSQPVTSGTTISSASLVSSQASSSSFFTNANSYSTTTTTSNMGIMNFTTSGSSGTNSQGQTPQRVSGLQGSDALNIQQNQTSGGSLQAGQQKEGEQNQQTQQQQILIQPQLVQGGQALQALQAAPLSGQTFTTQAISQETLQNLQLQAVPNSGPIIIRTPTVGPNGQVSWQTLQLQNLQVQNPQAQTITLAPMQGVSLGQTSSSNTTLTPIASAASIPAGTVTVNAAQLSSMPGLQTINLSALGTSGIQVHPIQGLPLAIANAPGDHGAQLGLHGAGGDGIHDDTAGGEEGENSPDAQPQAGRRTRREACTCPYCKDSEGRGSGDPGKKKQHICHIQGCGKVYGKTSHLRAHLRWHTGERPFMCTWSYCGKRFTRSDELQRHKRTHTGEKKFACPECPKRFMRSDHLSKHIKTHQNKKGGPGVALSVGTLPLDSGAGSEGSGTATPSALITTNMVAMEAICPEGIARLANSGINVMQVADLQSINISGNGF

Assay [6] in a line: ATG_SREBP_CIS: Attagene CIS-FACTORIAL HepG2 Assay for human Sterol Regulatory Element Binding (SREBP) (AID 2282962). The conditions noted are these: HepG2 Attagene cis-factorial SREBP reporter, mRNA; actives raise or lower the signal. A digest of the protocol: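 In this cis-format assay, HepG2 liver cells express reporters controlled by promoter elements responsive to native transcription factors. Exposure lasts 24 h; reporter mRNA fluorescence from capillary electrophoresis gives the signal, fitted bidirectionally against DMSO.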

Assay [7] addresses Signal transducer and activator of transcription 3 (Homo sapiens) (UniProt P40763). As to the kind of experiment: ATG_STAT3_CIS: Attagene CIS-FACTORIAL HepG2 Assay for human Signal Transducer and Activator of Transcription 3 (STAT3) (AID 2282963). The following applies: HepG2, Attagene cis-factorial STAT3 reporter transcription; actives raise or lower the signal. Put shortly:
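Readout: fluorescent reporter mRNA fragments resolved by capillary electrophoresis. Setup: HepG2 transfected with MRTUs reporting endogenous transcription-factor activity, dosed 24 h. Gain or loss of signal fitted bidirectionally against DMSO control.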

Assay [8] is described as follows: ATG_TA_CIS: Attagene CIS-FACTORIAL HepG2 Assay for human TA Basal Promoter (AID 2282964). The conditions noted are these: HepG2 Attagene CIS-factorial TA basal promoter reporter; actives raise or lower the signal. Put shortly:
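HepG2 cells transiently transfected with multiple reporter units under cis promoter elements, reporting endogenous transcription factor activity; this endpoint tracks the TA basal promoter as background control. Reporter mRNA after 24 h dosing measured by RT-PCR/capillary electrophoresis; bidirectional fits versus DMSO.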

A short description of assay [9]: ATG_TCF_b_cat_CIS: Attagene CIS-FACTORIAL HepG2 Assay for human T-Cell-Factor with beta-catenin (TCF/b-cat) (AID 2282965). The conditions noted are these: HepG2 TCF/beta-catenin cis-reporter transcription, actives raise or lower the signal. A digest of the protocol:
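HepG2 cells transiently transfected with cis-promoter-driven multiplexed reporter units; reporter mRNA measured 24 h after dosing by RT-PCR, FAM labelling, HpaI digestion and capillary electrophoresis. Bidirectional fitting relative to DMSO baseline.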

A short description of assay [10]: ATG_TAL_CIS: Attagene CIS-FACTORIAL HepG2 Assay for human TAL Basal Promoter (AID 2282966).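 Further: background control endpoint measuring basal TAL promoter reporter mRNA not a specific factor.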 The conditions noted are these: HepG2 Attagene cis-factorial TAL promoter reporter; actives raise or lower the signal. A digest of the protocol:
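Human hepatoma HepG2 cells, transfected with promoter-regulated reporter units, were treated 24 h. Reporter transcript levels, measured through RT-PCR and capillary electrophoresis, were fitted for gain or loss relative to DMSO.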

Assay [11] can be described thus: ATG_VDRE_CIS: Attagene CIS-FACTORIAL HepG2 Assay for human Vitamin D Receptor Element (VDRE) (AID 2282968). The following applies: HepG2 VDRE cis-reporter transcription, actives raise or lower the signal. A digest of the protocol:
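Transient MRTU transfection of HepG2, 24 h compound exposure. Readout: reporter transcripts via RT-PCR and capillary electrophoresis, fluorescence. Bidirectional fit vs DMSO.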

Assay [12] addresses Transcriptional activator Myb (Homo sapiens) (UniProt P10242). Description: ATG_Myb_CIS: Attagene CIS-FACTORIAL HepG2 Assay for human Myeloblastosis (Myb) Proto-Oncogene Transcription Factor (AID 2282986). The conditions noted are these: HepG2 Attagene CIS-FACTORIAL Myb reporter transcription; actives raise or lower the signal. A digest of the protocol:
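Steps: transfect HepG2 with cis-regulated reporter units; dose with chemical for 24 h; isolate RNA, reverse-transcribe, PCR-amplify and FAM-label reporter sequences; digest with HpaI; resolve by capillary electrophoresis. Activity fitted in both directions relative to DMSO.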

The target of assay [13] is Nuclear respiratory factor 1 (Homo sapiens) (UniProt Q16656). Description: ATG_NRF1_CIS: Attagene CIS-FACTORIAL HepG2 Assay for human Nuclear Respiratory Factor 1 (NRF1) Orphan Gene (AID 2282987). The following applies: HepG2 NRF1 cis-element reporter, Attagene multiplex; actives raise or lower the signal. A digest of the protocol:
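Fluorescence intensity of labelled reporter cDNA fragments, resolved by capillary electrophoresis, served as readout for NRF1 cis-element activity. Transiently transfected HepG2 cells were dosed for 24 hours; activity in either direction was fitted against DMSO negative control.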

The nature of assay [14]: ATG_NFI_CIS: Attagene CIS-FACTORIAL HepG2 Assay for human Nuclear Factor I (NFI) (AID 2282989). The conditions noted are these: HepG2 cis-regulatory reporter, NFI response element transcription; actives raise or lower the signal. A digest of the protocol: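 Endogenous TF activity in HepG2 cells transiently transfected with cis-element-driven multiplexed reporter units, read 24 h after dosing. Reporter mRNA quantified by RT-PCR, 6-FAM labelling, HpaI digestion and capillary electrophoresis; bidirectional fit versus DMSO.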

Assay [15] addresses Myc proto-oncogene protein (Homo sapiens) (UniProt P01106). As to the kind of experiment: ATG_Myc_CIS: Attagene CIS-FACTORIAL HepG2 Assay for human Myelocytomatosis (Myc) Proto-Oncogene Transcription Factor (AID 2282990). The following applies: HepG2, Attagene cis-reporter transcription factor activity; actives raise or lower the signal. A digest of the protocol: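 Transiently transfected HepG2 cells bearing cis-promoter reporter units for endogenous transcription factors; 24 h exposure. Reporter mRNA measured by RT-PCR, 6-FAM primer extension, HpaI cut and capillary electrophoresis; bidirectional fit relative to DMSO.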

The nature of assay [16]: ATG_NRF2_ARE_CIS: Attagene CIS-FACTORIAL HepG2 Assay for human Nuclear Factor Erythroid 2 Related Factor 2 (NFR2) response to Antioxidant Response Elements (ARE) (AID 2282992). The conditions noted are these: HepG2 Attagene ARE/NRF2 reporter, transcription factor activity; actives raise or lower the signal. A digest of the protocol:
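Using transiently transfected HepG2 cells exposed for 24 h, reporter mRNA levels were determined by RT-PCR with fluorescent primer extension and capillary electrophoresis, analysed for gain or loss of signal against DMSO.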

Assay [17] is described as follows: ATG_Oct_MLP_CIS: Attagene CIS-FACTORIAL HepG2 Assay for human Octamer-Binding Transcription Factor (Oct) (AID 2282993). The following applies: HepG2 Attagene cis-factorial Oct reporter, mRNA; actives raise or lower the signal. A digest of the protocol: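 HepG2 cells transiently transfected with cis-element-driven reporter transcription units (endogenous TF activity); 24 h compound exposure. Reporter mRNA quantified by RT-PCR, 6-FAM labelling, HpaI digestion and capillary electrophoresis; bidirectional fit versus DMSO baseline.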

Assay [18] has as its target Cellular tumor antigen p53 (Homo sapiens) (UniProt P04637). As to the kind of experiment: ATG_p53_CIS: Attagene CIS-FACTORIAL HepG2 Assay for human p53 Transcription Factor (AID 2282994). The conditions noted are these: HepG2 p53 cis-element reporter, Attagene mRNA; actives raise or lower the signal. A digest of the protocol:
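In HepG2 cells, reporter transcription units under cis-regulatory promoters were transiently introduced. Following 24 h treatment, RNA was processed to labelled, digested cDNA fragments read by capillary electrophoresis; fitting was bidirectional versus DMSO.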

A short description of assay [19]: ATG_XTT_Cytotoxicity: Cytotoxicity Assessment in the Attagene TRANS-FACTORIAL HepG2 Assay (AID 2283584; active means hit-call score of the fitted dose curve at least 0.9, where 1 is the maximum). Put shortly:
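24 h chemical exposure of reporter-transfected HepG2; XTT signal loss vs DMSO indicates cytotoxicity.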

For assay [20], the target named is Nuclear receptor subfamily 1 group I member 2 (Homo sapiens) (UniProt O75469). As to the kind of experiment: ATG_PXR_TRANS: Attagene TRANS-FACTORIAL HepG2 Assay for human Pregnane X Receptor (PXR) (AID 2283008; active means hit-call score of the fitted dose curve at least 0.9, where 1 is the maximum). A digest of the protocol:
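Multiplexed TRANS reporter panel in HepG2; this component tracks PXR-Gal4-driven reporter mRNA after 24 h dosing, measured by RT-PCR with capillary electrophoresis fluorescence, fitted against DMSO.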

Records with an inconclusive call do not appear. Active and inactive are the calls of the source. How the source made its calls, unless noted: active means hit-call score of the fitted dose curve at least 0.9, where 1 is the maximum; inactive means score below 0.9.

Nuclear respiratory factor 1 (Homo sapiens), sequence (Q16656 whole entry, looked up, the tested form may be a part): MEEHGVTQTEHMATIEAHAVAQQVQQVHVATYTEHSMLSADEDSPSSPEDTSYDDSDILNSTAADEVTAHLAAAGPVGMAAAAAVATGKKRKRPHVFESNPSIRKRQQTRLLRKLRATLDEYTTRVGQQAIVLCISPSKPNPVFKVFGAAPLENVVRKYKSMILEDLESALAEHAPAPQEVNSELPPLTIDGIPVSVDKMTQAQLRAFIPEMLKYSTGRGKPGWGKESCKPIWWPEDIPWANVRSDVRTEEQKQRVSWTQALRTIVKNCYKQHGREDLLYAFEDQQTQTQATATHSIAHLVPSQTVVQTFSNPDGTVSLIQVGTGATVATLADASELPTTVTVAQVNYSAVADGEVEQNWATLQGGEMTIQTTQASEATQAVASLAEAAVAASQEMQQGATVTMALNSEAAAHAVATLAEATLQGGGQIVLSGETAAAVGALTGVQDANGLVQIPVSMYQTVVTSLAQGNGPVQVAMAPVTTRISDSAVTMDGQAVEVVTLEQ
Cellular tumor antigen p53 (Homo sapiens), sequence (P04637 whole entry, looked up, the tested form may be a part): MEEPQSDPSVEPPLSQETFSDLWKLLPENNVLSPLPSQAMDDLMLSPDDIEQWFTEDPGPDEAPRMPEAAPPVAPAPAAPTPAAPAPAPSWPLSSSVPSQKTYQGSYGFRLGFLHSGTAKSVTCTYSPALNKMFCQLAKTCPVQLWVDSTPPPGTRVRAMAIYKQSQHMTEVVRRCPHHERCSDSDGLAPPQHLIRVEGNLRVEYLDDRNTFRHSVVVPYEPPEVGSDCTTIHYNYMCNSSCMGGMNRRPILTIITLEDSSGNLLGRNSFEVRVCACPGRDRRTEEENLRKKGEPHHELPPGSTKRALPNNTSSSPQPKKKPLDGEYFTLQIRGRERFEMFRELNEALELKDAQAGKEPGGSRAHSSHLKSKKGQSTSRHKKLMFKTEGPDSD
Heat shock factor protein 1 (Homo sapiens), sequence (Q00613 whole entry, looked up): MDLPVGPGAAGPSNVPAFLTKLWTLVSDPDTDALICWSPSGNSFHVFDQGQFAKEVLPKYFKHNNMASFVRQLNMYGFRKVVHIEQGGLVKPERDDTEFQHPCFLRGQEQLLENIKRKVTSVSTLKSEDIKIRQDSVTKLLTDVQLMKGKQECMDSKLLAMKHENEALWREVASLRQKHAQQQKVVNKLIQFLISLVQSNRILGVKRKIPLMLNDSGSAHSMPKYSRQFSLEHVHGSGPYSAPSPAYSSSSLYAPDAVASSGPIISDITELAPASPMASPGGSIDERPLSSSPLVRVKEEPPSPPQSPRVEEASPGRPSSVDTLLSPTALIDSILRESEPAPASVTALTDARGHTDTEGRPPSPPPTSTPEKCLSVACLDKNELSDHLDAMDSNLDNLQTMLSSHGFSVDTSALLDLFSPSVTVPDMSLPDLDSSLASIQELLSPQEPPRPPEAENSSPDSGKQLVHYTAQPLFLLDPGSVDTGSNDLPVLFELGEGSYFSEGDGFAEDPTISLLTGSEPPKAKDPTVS
Transcriptional activator Myb (Homo sapiens), sequence (P10242 whole entry, looked up): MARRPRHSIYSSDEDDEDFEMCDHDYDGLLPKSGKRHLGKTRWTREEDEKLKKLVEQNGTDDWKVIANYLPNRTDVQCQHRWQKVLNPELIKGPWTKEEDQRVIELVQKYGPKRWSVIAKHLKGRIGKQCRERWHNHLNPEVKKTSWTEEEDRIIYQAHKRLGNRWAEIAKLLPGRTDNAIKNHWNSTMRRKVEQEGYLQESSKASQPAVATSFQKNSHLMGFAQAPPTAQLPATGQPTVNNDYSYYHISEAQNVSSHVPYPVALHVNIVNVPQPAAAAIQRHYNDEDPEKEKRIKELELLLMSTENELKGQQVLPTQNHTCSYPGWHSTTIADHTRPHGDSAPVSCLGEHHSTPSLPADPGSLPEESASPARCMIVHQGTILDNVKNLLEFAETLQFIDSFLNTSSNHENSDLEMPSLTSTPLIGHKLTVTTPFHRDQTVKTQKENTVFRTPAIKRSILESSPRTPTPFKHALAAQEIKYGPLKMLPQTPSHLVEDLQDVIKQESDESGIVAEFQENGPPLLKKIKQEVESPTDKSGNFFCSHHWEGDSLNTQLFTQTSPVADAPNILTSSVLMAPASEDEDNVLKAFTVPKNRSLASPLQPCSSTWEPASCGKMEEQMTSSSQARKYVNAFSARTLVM
Signal transducer and activator of transcription 3 (Homo sapiens), sequence (P40763 whole entry, looked up, the tested form may be a part): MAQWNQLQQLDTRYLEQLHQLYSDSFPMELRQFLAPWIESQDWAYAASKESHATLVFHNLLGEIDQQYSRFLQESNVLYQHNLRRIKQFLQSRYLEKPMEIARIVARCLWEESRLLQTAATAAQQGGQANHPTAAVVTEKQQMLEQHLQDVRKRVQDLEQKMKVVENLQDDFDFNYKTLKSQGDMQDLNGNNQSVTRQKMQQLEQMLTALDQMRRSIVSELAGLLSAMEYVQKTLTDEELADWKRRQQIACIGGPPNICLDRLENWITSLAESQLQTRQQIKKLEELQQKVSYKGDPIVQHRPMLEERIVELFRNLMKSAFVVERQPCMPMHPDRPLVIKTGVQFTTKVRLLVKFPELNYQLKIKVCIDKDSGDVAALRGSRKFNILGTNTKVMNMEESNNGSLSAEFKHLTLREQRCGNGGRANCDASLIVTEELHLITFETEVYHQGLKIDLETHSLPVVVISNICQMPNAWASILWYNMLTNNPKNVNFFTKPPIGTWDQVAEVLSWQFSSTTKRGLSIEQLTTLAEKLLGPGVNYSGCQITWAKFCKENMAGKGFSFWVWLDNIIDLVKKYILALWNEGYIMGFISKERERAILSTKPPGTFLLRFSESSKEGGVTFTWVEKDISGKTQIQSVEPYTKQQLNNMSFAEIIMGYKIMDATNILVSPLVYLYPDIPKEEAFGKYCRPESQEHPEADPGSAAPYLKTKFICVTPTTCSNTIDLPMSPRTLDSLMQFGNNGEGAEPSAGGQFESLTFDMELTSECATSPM
Hepatocyte nuclear factor 3-beta (Homo sapiens), sequence (Q9Y261 whole entry, looked up): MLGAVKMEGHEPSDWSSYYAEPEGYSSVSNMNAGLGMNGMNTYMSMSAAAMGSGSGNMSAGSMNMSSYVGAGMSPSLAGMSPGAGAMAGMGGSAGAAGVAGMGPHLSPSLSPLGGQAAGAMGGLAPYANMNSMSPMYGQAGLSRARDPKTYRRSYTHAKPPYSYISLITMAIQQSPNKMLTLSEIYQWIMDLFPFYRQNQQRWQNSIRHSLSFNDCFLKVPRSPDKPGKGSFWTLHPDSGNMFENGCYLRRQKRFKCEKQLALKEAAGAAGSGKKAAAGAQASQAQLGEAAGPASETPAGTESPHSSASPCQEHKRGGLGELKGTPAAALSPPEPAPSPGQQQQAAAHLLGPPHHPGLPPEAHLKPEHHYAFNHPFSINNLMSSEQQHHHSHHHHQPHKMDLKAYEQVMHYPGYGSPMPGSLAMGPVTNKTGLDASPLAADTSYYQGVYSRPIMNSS
Myc proto-oncogene protein (Homo sapiens), sequence (P01106 whole entry, looked up): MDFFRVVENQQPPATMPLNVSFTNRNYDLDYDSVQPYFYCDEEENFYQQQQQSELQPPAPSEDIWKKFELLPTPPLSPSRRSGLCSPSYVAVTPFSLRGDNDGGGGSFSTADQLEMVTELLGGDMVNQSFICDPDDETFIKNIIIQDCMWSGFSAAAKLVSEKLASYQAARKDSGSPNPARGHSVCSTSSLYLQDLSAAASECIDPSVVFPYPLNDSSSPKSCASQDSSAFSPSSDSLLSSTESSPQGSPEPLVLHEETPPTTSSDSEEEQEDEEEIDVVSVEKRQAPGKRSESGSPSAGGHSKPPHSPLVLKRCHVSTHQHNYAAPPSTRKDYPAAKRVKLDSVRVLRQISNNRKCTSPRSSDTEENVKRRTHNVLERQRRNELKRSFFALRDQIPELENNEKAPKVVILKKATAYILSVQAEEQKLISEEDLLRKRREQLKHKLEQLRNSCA
Nuclear receptor subfamily 1 group I member 2 (Homo sapiens), sequence (O75469 whole entry, looked up, the tested form may be a part): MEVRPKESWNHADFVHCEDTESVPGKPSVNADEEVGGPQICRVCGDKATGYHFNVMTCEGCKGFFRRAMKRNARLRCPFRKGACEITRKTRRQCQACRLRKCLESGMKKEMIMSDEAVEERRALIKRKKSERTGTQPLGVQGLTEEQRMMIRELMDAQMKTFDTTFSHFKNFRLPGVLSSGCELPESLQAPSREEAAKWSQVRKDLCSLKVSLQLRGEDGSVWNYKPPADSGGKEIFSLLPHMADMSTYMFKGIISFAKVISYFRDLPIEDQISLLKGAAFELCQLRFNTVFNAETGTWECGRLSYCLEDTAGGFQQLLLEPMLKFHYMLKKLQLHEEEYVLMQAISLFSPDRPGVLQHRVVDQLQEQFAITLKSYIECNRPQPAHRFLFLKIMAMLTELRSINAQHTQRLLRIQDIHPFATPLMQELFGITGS

Consider `COCCCN`, for which the result in assay [1], in assay [2], in assay [3], in assay [4], in [5] and in assay [6] was inactive. Also, the call in [7], in assay [8], in assay [9], in assay [10], in assay [11] and in [12] was inactive. The result in assay [13], in assay [14], in assay [15], in assay [16], in assay [17] and in assay [18] was inactive. In addition, in [19], the outcome was inactive.

Consider `O=C(O)Cc1c[nH]c2ccccc12`, for which the compound was called inactive in assay [1], in [2], in [3], in assay [4], in [5] and in assay [6]. In addition, the outcome in assay [7], in assay [8], in assay [9], in assay [10], in [11] and in assay [12] was inactive. In addition, the outcome in [13], in [14], in assay [15], in assay [17], in assay [18] and in assay [20] was inactive. Also, in [16], the AC50 (as a rule, the midpoint of the concentration-response curve, whichever way the signal moves) was 74.1 µM (active).

As to `c1ccc2c(c1)Oc1ccccc1S2`, the compound was called inactive in assay [1], in [2], in assay [3], in assay [4], in assay [7] and in [8]. Further, the result in assay [9], in [10], in assay [11], in assay [12], in assay [13] and in [15] was inactive. For the same compound, the call in assay [17], in assay [18], in [20] and in [19] was inactive. Further, the AC50 in [5] was 155 µM (active); in assay [6] it was 146 µM (active); in assay [14] it was 140 µM (active); in assay [16], 146 µM (active).

(Values after PubChem BioAssay (EPA / NIEHS).)
